The source made the active and inactive calls. How the calls were made is not given here.
What follows are compounds tested on Botulinum neurotoxin type F light chain protease (Clostridium botulinum) (assay: Clostridium botulinum type F light chain protease inhibitors, microsphere substrate cleavage, validation (AID 588459)). Conditions: multiplex microsphere protease substrate cleavage assay, flow cytometry; at 10 µM; stronger effect = higher value.
In the case of `COc1ccc(NS(=O)(=O)c2ccc(N)cc2)nn1`, the inhibition is reported as 7.2% (inactive). In the case of `CC(=O)CSc1ncnc2c1cnn2-c1ccccc1`, the inhibition is reported as 2.3% (inactive). With `COc1ccc(C2C(C(=O)c3ccco3)=C(O)C(=O)N2CC2CCCO2)cc1` (centres undefined) the inhibition was 1.3% (inactive). In the case of `Cc1ccc2c(c1)c1c3n2CCCN(Cc2ccccc2)C3CCC1` (centres undefined), the inhibition is reported as -0.2% (inactive). `c1ccc(Nc2cccc3c(Nc4ccccc4)cccc23)cc1` was tested, and the inhibition was -3.6% (inactive). For `O=C(O)[C@H](Cc1ccccc1)NC(=O)N1CCC(Cc2ccccc2)CC1`, the inhibition was 5.5% (inactive). In the case of `C[C@]12CC[C@H]3C(=CCc4cc(O)ccc43)[C@@H]1CCC2=O`, the inhibition is reported as 0.5% (inactive). For `CCn1c(O)c(/C=C2\C=Nc3ccccc32)sc1=O`, the inhibition was 2.3% (inactive). In the case of `Cc1ccc2nc3c(cc(C(=O)NCC4CCCO4)c(=N)n3CCCOC(C)C)c(=O)n2c1` (centres undefined), the inhibition is reported as 3.3% (inactive). With `O=C1c2ccccc2C(=O)N1/N=C/c1ccc(Oc2ccc([N+](=O)[O-])cn2)cc1` the inhibition was 0.2% (inactive). For `C[C@]12CC[C@@H]3c4ccc(O)cc4CC[C@H]3[C@@H]1C[C@@H](O)[C@@H]2O[C@@H]1O[C@H](C(=O)O)[C@@H](O)[C@H](O)[C@H]1O`, the inhibition was -1.9% (inactive). With `CC12CCC(C(=O)NNc3ccccc3)(C(=O)C1=O)C2(C)C` (centres undefined) the inhibition was 1.1% (inactive). `NC(=O)OCC(COC(N)=O)c1ccccc1` was tested, and the inhibition was -1% (inactive). In the case of `COc1ccc(/C=C/C(=O)c2cc3cccc(OC)c3oc2=O)cc1`, the inhibition is reported as 2.3% (inactive). For `COc1ccc(CNC(=O)C2CCN(C(=O)[C@@H](CC(C)C)NC(=O)OC(C)(C)C)CC2)cc1`, the inhibition was 1.1% (inactive). For `Cc1ccccc1OCCSc1nc2ncnc(N)c2[nH]1`, the inhibition was 0.8% (inactive). `O=c1ccc2ccccc2o1` was tested, and the inhibition was -3% (inactive). In the case of `O=C(O)CCCCCCNC(=O)c1cncc(O)c1`, the inhibition is reported as -1.8% (inactive). `Nc1ccc2cn[nH]c2c1` was tested, and the inhibition was -8.4% (inactive). `COc1ccc(CNCCC(c2ccc(F)cc2)c2ccc(OC(C)C)cc2)cc1OC` (centres undefined) was tested, and the inhibition was -0.6% (inactive). `COc1ccc(NC(=O)CC(c2ccccc2)c2ccco2)cc1` (centres undefined) was tested, and the inhibition was 2.3% (inactive). With `COCc1cc(=O)[nH]c(/N=C(\N)Nc2ccc(Oc3ccccc3)cc2)n1` the inhibition was 3.4% (inactive). For `CC(C)C(=O)Nc1ccc2c3c(cccc13)CC2`, the inhibition was 1% (inactive). In the case of `CC1(C#CC[N+]2(C)CCCCC2)CCC2C(O1)c1ccccc1OC2(C)C` (centres undefined), the inhibition is reported as 2.6% (inactive). In the case of `O=c1cc(-c2ccc3c(c2)OCCO3)oc2ccc(Cl)cc12`, the inhibition is reported as 0.8% (inactive). `CC(=O)N1CC23C=CC(CC2CC12CCCCCC2)O3` (centres undefined) was tested, and the inhibition was 1.3% (inactive). For `CCc1cc(/C(Cc2ccccn2)=N\O)c(O)cc1O`, the inhibition was -2.8% (inactive). For `CC(=O)C1=C(NC(=O)c2ccc(C(F)(F)F)cc2)C[C@@H]2[C@H]1C2(C)C`, the inhibition was 2% (inactive). With `CCOC(=O)c1oc2cc(OCC(N)=O)ccc2c(=O)c1-c1ccc(OC)c(OC)c1` the inhibition was -3.1% (inactive). In the case of `Cc1ccccc1NC(=O)C1(C)Cc2ccccc2C(=O)O1` (centres undefined), the inhibition is reported as 0.3% (inactive). For `CC(=O)Oc1ccc(C(c2ccc(OC(C)=O)cc2)c2ccccn2)cc1`, the inhibition was 1.2% (inactive). `NC(=O)c1ccccc1O` was tested, and the inhibition was -3.5% (inactive). `N/C(=N\OC(=O)CCCOc1ccc(Cl)cc1Cl)c1ccncc1` was tested, and the inhibition was 3.7% (inactive). With `Oc1ccccc1OCCOc1ccccc1OCCOc1ccccc1O` the inhibition was 6.5% (inactive). In the case of `COc1ccc(-c2cc(=O)oc3c(C)c(O)c(CN(C)C)cc23)cc1`, the inhibition is reported as 11.3% (inactive). With `CC1CCc2cc(F)cc3c(=O)c(C(=O)O)cn1c23` (centres undefined) the inhibition was 3.2% (inactive). `O=C1CCCCCN1Cc1ccccc1` was tested, and the inhibition was -3.6% (inactive). In the case of `Nc1ccc(S(=O)(=O)c2ccc(N)cc2)cc1`, the inhibition is reported as -2.8% (inactive). With `O=[N+]([O-])c1ccc(O)c2ncccc12` the inhibition was -1.5% (inactive).

Reference: PubChem BioAssay
